High-throughput results deposited in PubChem BioAssay by several laboratories.
Mtb bLac sens: beta-lactam sensitization of Mtb H37Rv; M. tuberculosis H37Rv growth with meropenem, percent inhibition; hit rate 0.27% among 330,000; inhibition, % at 25 µM; call rule not given here;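 also: growth measured after seven days incubation then overnight dye step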
Rv3671c inh: inhibitors of M. tuberculosis serine protease Rv3671c. P9WHR9. inhibition, % at 5.96 µM. AID 2606. hit rate 0.048% among 320,000; in the data active = inhibition above about 38%;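 also: extracellular domain of Rv3671c used as enzyme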
Mtb UGM inh: blocks M. tuberculosis UGM enzyme | P9WIQ1 | purified UGM, fluorescence polarization probe displacement | hit rate 0.06% among 320,000 | AID 504406 | inhibition, % at 10 µM; in the data active = inhibition above about 10%, passing the limit was not always enough
RecA intein inh: inhibitors of M. tuberculosis RecA intein splicing; cell-free RecA intein splicing, fluorescence; hit rate 0.75% among 290,000; inhibition, % (no concentration beside the values); P9WHJ3; in the data active = inhibition above about 30%
Mtb hypoxia inh: reduces hypoxia-regulated biosensor signal in M. tuberculosis | fluorescence inhibition, % (no concentration beside the values) | M. tuberculosis hypoxia-regulated fluorescent reporter, fluorescence | hit rate 0.1% among 300,000; in the data active = fluorescence inhibition mostly above about 23%, no sharp cut-off; inactive = mostly below about 17%
Numbers stand for hits; - = inactive; . = no result given. Hits are enriched below; roughly 0.77% of the tested compounds scored in any of these assays.

SMILES | Mtb bLac sens | Rv3671c inh | Mtb UGM inh | RecA intein inh | Mtb hypoxia inh
Cn1c2ccccc2c2cc(C(=O)NNC(=O)CCl)sc21 | - | - | - | 33 | -
COc1ccc(CCNC(=O)c2cc(Cl)nc3ccccc23)cc1 | - | - | - | - | -
COc1ccc(NC(=O)Nc2ccc3c(c2)C(=O)N(C(C)CO)CC(C)C(CN(C)C(=O)Nc2ccc(OC)cc2)O3)cc1 (configuration not stated) | . | . | . | . | -
COc1ccccc1NC(=O)C1CCN(S(=O)(=O)c2cccs2)CC1 | - | - | 17 | . | .
CC(C)(C)NC(=O)CSc1ncnc2c1nnn2Cc1ccccc1Cl | - | - | - | 61 | .
Cc1ccc(S(=O)(=O)NN=Cc2ccc(OCC(=O)NC(C)C)cc2)cc1 | . | . | . | . | -
C#CCOCCOCCOCCNc1nc(N2CCOCC2)nc(N2CCN(C(=O)CCCCCCCCCCNC(=O)C(C(C)CC)n3cc(CCCCCN)nn3)CC2)n1 (configuration not stated) | . | . | . | . | -
O=c1c(Cl)c(Cl)cnn1Cc1ccc(F)cc1 | - | - | - | 35 | .
Cc1cc(C)c(-c2cc(NC(=O)COC(=O)c3ccc(C#N)cc3)n(-c3ccccc3)n2)cc1C | - | - | - | - | -
CC(C)(C)OC(=O)CC1CC=CCC(CC(=O)N(CCO)Cc2ccccc2)C(=O)NC(Cc2ccccc2)COC1=O (configuration not stated) | . | . | . | . | -
Cc1c(Cl)cccc1NC(=S)/C(=C(\[O-])c1ccc(Cl)s1)[n+]1ccccc1 | - | - | - | 37 | .
Nc1c(C(=O)O)ccc2c1C(=O)c1ccccc1C2=O | - | - | - | - | -
Cc1ccccc1CN1C(CC2CCCCC2)COCCS1(=O)=O (configuration not stated) | . | . | . | . | -
O=C(Nc1ccc(S(=O)(=O)NC2=NCCCCC2)cc1)c1cccs1 | - | - | - | . | 30
COc1ccc(Nc2oc(COc3ccccc3F)nc2C#N)cc1 | - | - | - | 41 | .
COc1cc2c(c(OC)c1OC)-c1ccc(C(=O)O)cc1C(NC(C)=O)CC2 (configuration not stated) | . | . | . | . | -
O=c1c2ccccc2nc2n1CCS2(=O)=O | - | - | - | 39 | .
COc1ccc(CCNC(=O)c2cc(-c3ccccn3)nc3ccccc23)cc1 | - | - | - | . | 30
CC(C)CC1NC(=O)C(CO)NC(=O)c2cc([N+](=O)[O-])cc(I)c2OCCC(C(N)=O)NC1=O (configuration not stated) | . | . | . | . | -
CC(CC(=O)c1cccs1)CC(=O)c1cccs1 | - | - | - | - | -
O=C(O)c1ccc([N+](=O)[O-])c2c1C(=O)c1ccccc1C2=O | - | - | - | 47 | -
Oc1cccc2cc3cccc(O)c3c(O)c12 | - | 38 | - | - | .
COCc1[nH]nc2c1C(c1ccc(OC)cc1)C(C#N)=C(N)O2 (configuration not stated) | - | - | - | 58 | -
CC(C)(C)n1nnnc1C(c1cccs1)N(Cc1cccnc1)Cc1ccccc1Cl (configuration not stated) | - | - | - | 35 | -
Cc1cc2nc(Sc3c([N+](=O)[O-])nc(C)n3Cc3ccccc3)[nH]c2cc1C | - | - | - | 46 | -
SMILES | Mtb bLac sens | Rv3671c inh | Mtb UGM inh | RecA intein inh | Mtb hypoxia inh
COc1cc(/C=C(\C#N)C(=O)Nc2ccc3c(c2)OCCO3)ccc1O | - | - | - | 32 | .
CC(=O)NC1N=C(C)N(c2ccccc2)C1=O (configuration not stated) | - | - | - | 52 | .
COc1cc(OC)cc(-c2nnc(Sc3ccc(C=O)cc3[N+](=O)[O-])o2)c1 | - | - | - | 52 | .
COc1ccc(C2CC(=O)C=C(c3ccc(C)c(F)c3)C2)cc1 (configuration not stated) | . | . | . | . | -
CC(C)CC(NC(=O)CCl)c1ccccc1 (configuration not stated) | - | - | - | 44 | -
CCCC(NC(=O)CCl)c1ccccc1 (configuration not stated) | - | - | - | - | -
CCCS(=O)(=O)N1CCN(Cc2ccc3c(c2)c2ccccc2n3CC)CC1 | - | - | - | - | 41
O=[N+]([O-])c1cc(-c2nnc(Nc3ccc(O)cc3)c3ccccc23)ccc1N1CCOCC1 | - | - | - | 32 | .
COc1cccc(C(=O)OCC(=O)NCc2ccc3c(c2)OCO3)c1OC | - | - | 10 | . | -
Cc1cnc(C(=O)NC(C)CCc2ccccc2)cn1 (configuration not stated) | - | - | - | - | 38
